# Sampled rows, rich in hits. Any-hit rate of the full collection: about 3%.
# pPAFAH inh = pPAFAH enzyme inhibitors, primary screen, biochemical, fluorescence polarization, human; recombinant pPAFAH, FP-rhodamine probe fluorescence polarization; inhibition, % at 3.39 µM; 1.5% of 330,000 active; AID 463082, 2010;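 active = inhibition above the mean inhibition across the screen plus 3 SD, cut at about 25% in these data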;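 note: inhibitors block binding of the rhodamine activity-based probe so polarization drops; 0% = enzyme with DMSO and 100% = wells lacking pPAFAH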
# PAFAH1B3 inh = PAFAH1B3 enzyme inhibitors, primary screen, biochemical, fluorescence polarization, human; Platelet-activating factor acetylhydrolase IB subunit alpha1 (Homo sapiens), Q15102; 0.28% of 340,000 active; inhibition, % at 3.39 µM; recombinant PAFAH1B3, FP-rhodamine probe;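 active = inhibition above the screen-wide average of all tested compounds plus 3 SD, cut at about 25% in these data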;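 note: 0% = enzyme with DMSO only and 100% = wells lacking PAFAH1B3 protein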
# Target sequence (Q15102 whole entry, looked up): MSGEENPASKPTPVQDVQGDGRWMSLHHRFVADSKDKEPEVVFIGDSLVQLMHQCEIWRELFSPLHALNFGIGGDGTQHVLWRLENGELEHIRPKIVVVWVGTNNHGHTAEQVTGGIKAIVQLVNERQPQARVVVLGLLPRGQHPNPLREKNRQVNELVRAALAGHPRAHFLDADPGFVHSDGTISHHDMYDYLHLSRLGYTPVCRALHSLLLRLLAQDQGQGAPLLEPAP
# DAGLB inhibitor = DAGLB lipase inhibitors, primary screen, biochemical, fluorescence, HTS | Diacylglycerol lipase-beta (Homo sapiens), Q8NCG7 | HEK293T DAGLB membrane lysate, EnzChek fluorogenic substrate | inhibition, % at 5.17 µM | 0.059% of 340,000 active | AID 504411, 2011; in the data active = inhibition above about 34%;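 note: 0% = enzyme with vehicle and 100% = wells lacking enzyme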
# PAFAH1B2 inh = PAFAH1B2 enzyme inhibitors, primary screen, biochemical, fluorescence polarization, human; inhibition, % at 3.39 µM; recombinant PAFAH1B2, FP-rhodamine activity probe; 1.2% of 340,000 active; Platelet-activating factor acetylhydrolase IB subunit alpha2 (Homo sapiens), P68402;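 active = inhibition above the mean of all tested compounds plus 3 SD, cut at about 24% in these data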;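 note: 0% = enzyme with DMSO and 100% = wells lacking PAFAH1B2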
# ATG4B inh = ATG4B protease inhibitors, primary screen, biochemical, fluorescence, uHTS; 0.51% of 340,000 active; Cysteine protease ATG4B (Homo sapiens), Q9Y4P1; ATG4B cleavage of LC3-PLA2, NBD-HPC fluorescence, 1 h; inhibition, % at 8.33 µM; in the data active = inhibition above about 40%
# Target sequence (Q9Y4P1 whole entry, looked up): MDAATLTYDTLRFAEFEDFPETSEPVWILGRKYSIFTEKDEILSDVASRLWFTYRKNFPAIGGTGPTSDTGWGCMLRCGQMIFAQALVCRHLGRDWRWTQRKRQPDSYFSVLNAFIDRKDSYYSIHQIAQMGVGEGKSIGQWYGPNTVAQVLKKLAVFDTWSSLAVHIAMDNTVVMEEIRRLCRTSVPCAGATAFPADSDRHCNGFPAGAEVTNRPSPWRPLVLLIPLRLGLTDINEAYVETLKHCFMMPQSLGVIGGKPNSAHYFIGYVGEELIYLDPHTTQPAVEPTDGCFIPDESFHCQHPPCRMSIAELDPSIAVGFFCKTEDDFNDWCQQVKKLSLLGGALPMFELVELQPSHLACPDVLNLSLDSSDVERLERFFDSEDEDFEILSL
# PAFAH2 inh = PAFAH2 enzyme inhibitors, primary screen, biochemical, fluorescence polarization, human | AID 492956, 2010 | Platelet-activating factor acetylhydrolase 2, cytoplasmic (Homo sapiens), Q99487 | recombinant PAFAH2, FP-rhodamine activity probe | 0.99% of 340,000 active | inhibition, % at 3.39 µM;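 active = inhibition above the mean over all tested compounds plus 3 SD, cut at about 30% in these data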;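 note: inhibitors block probe labeling of enzyme so polarization drops; 0% = enzyme with DMSO and 100% = wells lacking PAFAH2 protein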
# PAFAH2 confirm = PAFAH2 enzyme inhibitors, confirmation, biochemical, fluorescence polarization, human; shares compounds with PAFAH2 inh; 65% of 2,300 active; recombinant PAFAH2, FP-rhodamine activity probe; inhibition, % at 3.39 µM;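 active = mean inhibition over three repeats above a set limit taken from the earlier primary screen, cut at about 30% in these data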;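 note: inhibitor blocks binding of rhodamine activity probe so polarization falls; 0% = enzyme with DMSO and 100% = wells lacking PAFAH2 protein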
# * hit, by the source's call; · = not tested or not shown.
SMILES,pPAFAH inh,PAFAH1B3 inh,DAGLB inhibitor,PAFAH1B2 inh,ATG4B inh,PAFAH2 inh,PAFAH2 confirm
O=c1oc(-c2ccco2)nc2sc3c(c12)CCCC3,3,3,3,4,13,72*,63*
CCCc1cc(=O)[nH]c(SCC(=O)N2CC3(C)CC2CC(C)(C)C3)n1 (stereo not drawn),1,7,2,22,-6,36*,15
O=C(Oc1ccccc1)N1CCCCC1,·,·,-1,·,·,·,·
O=C(O)c1ccc(N=c2oc3cc(O)ccc3cc2C(=O)NCc2ccccc2)cc1,7,16,0,9,-17,54*,40*
CC1CCN(S(=O)(=O)c2ccc3c(c2)c(=O)c(C(=O)NCc2ccccc2Cl)cn3C)CC1,9,·,·,·,·,·,·
CCCCn1c(N)c(N(CCOC)C(=O)c2cccc(N3C(=O)c4ccccc4C3=O)c2)c(=O)[nH]c1=O,6,3,1,-3,1,45*,-2
CC(=O)c1c(C)[nH]c(C(=O)OCC(=O)N2CCc3ccccc32)c1C,-2,-7,2,-2,-9,44*,27
CNS(=O)(=O)c1cccc(C(=O)OC2CCOC2=O)c1 (stereo not drawn),-2,-3,-1,2,2,-5,·
CSC1=NSC2=NC(=O)/C(=C/c3coc4ccccc4c3=O)C(=N)N12,16,8,-66,11,13,25,·
O=c1oc2ccc(Br)cc2cc1S(=O)(=O)c1ccc(F)cc1,5,-1,2,11,16,80*,63*
Cc1ccc(Cl)cc1NC(=O)c1ccc(NC(=O)CCC(=O)O)cc1,-1,-2,-2,3,-2,3,·
Cc1ccc(C(=O)NCC(=O)N2CCCN(C)CC2)cc1C,2,7,-2,4,-3,6,·
O=C(COC(=O)c1cccs1)Nc1ccc(Cl)cn1,4,10,-2,3,-4,67*,73*
COc1cccc(-c2nc3ccccc3c(=O)o2)c1,-7,4,2,3,-2,68*,73*
O=C(COC(=O)c1cc(S(=O)(=O)N2CCCC2)ccc1O)Nc1ccc(F)cc1F,0,0,0,8,-16,42*,21
Nc1nc2c(s1)CCc1ccccc1-2,1,8,2,10,-1,4,·
Cc1ccccc1C(=O)OCc1nnc(-c2ccc(Cl)cc2)o1,-2,1,-15,4,5,33*,25
O=C(COC(=O)c1cccc(N2C(=O)C3CC=CCC3C2=O)c1)c1ccccc1 (stereo not drawn),5,13,-2,4,13,35*,27
Cc1cccc(C)c1N1CCN(C(=O)N2CCOCC2)CC1,2,2,-1,1,-6,44*,44*
COc1ccc(S(=O)(=O)N2CCCCC2)cc1NC(=O)CCCOc1ccc(C)cc1,7,-1,-1,13,-2,7,·
CCN(c1ccccc1)S(=O)(=O)c1ccc(Cl)c(NC(=O)COC(=O)c2cc(O)c3ccccc3c2O)c1,20,·,·,·,·,·,·
COc1cc2nc(-c3cccs3)oc(=O)c2cc1OC,-2,17,-1,0,-6,41*,23
COc1cccc(CN(Cc2cccnc2)S(=O)(=O)c2ccc(-n3cnnn3)c(C)c2)c1OC,1,8,0,6,-23,6,·
CCc1ccccc1SCc1noc(C(=O)NCC2CCCO2)c1C(=O)O (stereo not drawn),1,6,6,16,5,40*,26
O=C(COC(=O)C1CC1)NCc1ccc(Cl)cc1Cl,5,4,-3,5,11,64*,46*
SMILES,pPAFAH inh,PAFAH1B3 inh,DAGLB inhibitor,PAFAH1B2 inh,ATG4B inh,PAFAH2 inh,PAFAH2 confirm
CC1Nc2nc(N(C)C)[nH]c(=O)c2NC1C (stereo not drawn),1,-2,-1,-4,7,-13,·
O=c1oc(-c2cccs2)nc2ccc(Br)cc12,-6,4,7,3,5,18,·
CCOC(=O)c1c(NC(=O)C2CC(Cl)=CCC2C(=O)O)sc2c1CCCCC2 (stereo not drawn),14,18,17,7,21,38*,28
Nc1c(C(=O)c2ccc(Br)cc2)oc2ccccc12,4,8,0,3,6,-6,·
COc1ccc(N2CCN(C(=O)CCCn3c(=S)[nH]c4cc5c(cc4c3=O)OCO5)CC2)cc1,4,2,1,0,24,8,·
COCCCNC(=S)NNC(=O)c1csc(C)n1,-1,1,-4,2,4,-5,·
COc1cccc(NC(=O)COC(=O)c2c(F)cccc2Cl)c1,6,4,-7,4,2,61*,59*
C=CCNC(=O)c1onc(CSc2cc(C)cc(C)c2)c1C(=O)O,0,5,5,6,-6,38*,23
Cc1cc(-c2nc3ccccc3c(=O)o2)ccc1[N+](=O)[O-],-5,9,-2,3,3,70*,70*
Cc1cc(-c2ccc(C(C)C)c(S(=O)(=O)NCCN3CCC(C)CC3)c2)on1,2,4,-2,-1,3,-1,·
CCN(CC)c1ccc(/C=N/NS(=O)(=O)c2ccc(C)c([N+](=O)[O-])c2)cc1,4,5,-1,4,1,6,·
O=C(COC(=O)c1cccs1)NCCCc1ccccc1,5,1,0,4,-8,47*,28
CC1CN(Cc2cc(=O)oc3cc(O)c(Cl)cc23)CC(C)O1 (stereo not drawn),3,12,-1,7,-5,1,·
O=C(c1cc2c(s1)CCCC2)n1cccn1,21,-1,-13,1,8,63*,55*
O=C(c1ccccc1)n1ccc(-c2cccs2)n1,1,-2,11,1,-5,43*,23
O=[N+]([O-])c1ccc(O)c(C=Nc2ccc3c(c2)OCO3)c1,1,14,10,0,6,3,·
CCOC(=O)c1nc(-c2ccc(OC)c(OC)c2)cnc1C#N,-2,9,0,3,-2,-11,·

# Assay outcomes (PubChem BioAssay)
